Experiment in all cases: PBM binding z-score (relative to random genomic background probes); higher = stronger binding; sequences stand for … in GC…GCGATTGACAGCGTAGAATGAAGG
In experiment [1] the test system is RARb homodimer (NR concentration 270 nM). Put shortly: (§1)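 Antibodies against each partner of ligand-free nuclear receptor dimers (one per run) detected binding on custom Agilent 4×180K protein-binding microarrays after 1 h incubation. The double-stranded probes had 34-nt variable regions carrying direct-repeat seeds, single-nucleotide variants, half-site ablations and random human genomic background sequences. Binding z-scores, from regression-normalized fluorescence, use the random background probes as reference.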

The test system of experiment [2] is RARg:RXRa (NR concentration 270 nM, RXRa partner concentration 90 nM). Summed up:
as §1

Experiment [3] has as its system RARg homodimer (NR concentration 270 nM). Put shortly: as §1
The test system of experiment [4] is RXRa DBDmut IVT, anti-RXR (DBD mutation: RXRa K156A/R161A, NR concentration 90 nM). Put shortly: as §1
The subject of experiment [5] is RXRa homodimer (NR concentration 180 nM). Summed up: as §1
For experiment [6], the system named is THRa:RXRa (NR concentration 90 nM, RXRa partner concentration 90 nM). Put shortly:
as §1

The subject of experiment [7] is THRa homodimer (NR concentration 90 nM). Summed up:
as §1

The test system of experiment [8] is VDR homodimer (NR concentration 270 nM). Put shortly:
as §1

This is an account of results in the supplement of paper PMC6555819.

Turning to CCAACTAGGTCAAAGGTCAAAGTCGAGCCAACCA, the PBM binding z-score in experiment [1] amounted to 5.33; in experiment [2], 9.03; in experiment [3] it was 7.43; in experiment [4] it was 3.14; in experiment [5], 10.2; in experiment [6] it was 4.82. Besides, the results for the PBM binding z-score in experiment [7] and in experiment [8] were 1.79 and 3.47, respectively.

Consider TCGTATAGGTAAAAGGTGAAAGTCGGTGTGGTAA, for which the PBM binding z-score in experiment [1] is 2.13; in experiment [2], 2.13; in experiment [3] it was 0.793; in experiment [4] it was 1.59; in experiment [5], 3.14; in experiment [6], 1.85. Moreover, the PBM binding z-score was determined as 0.583 in experiment [7] and 0.462 in experiment [8].

With GCAACGAGGGCAAAGTTGATAGCATCTGTCGACG, the PBM binding z-score in experiment [1] worked out at 0.991; in experiment [2], 1.89; in experiment [3], 1.57; in experiment [4] it was 2.62; in experiment [5], 1.81; in experiment [6] it was 1.19. Also, the PBM binding z-score is -0.191 in experiment [7] and 1.21 in experiment [8].

With ACTATTAGTTGACTTAGTGCAACCGATACGACGC, the PBM binding z-score in experiment [1] was 0.207; in experiment [2], 0.552; in experiment [3] it was 0.65; in experiment [4], 0.565; in experiment [5] it was 0.369; in experiment [6], 0.0819. In addition, the PBM binding z-score is -0.158 in experiment [7] and 0.241 in experiment [8].

For the sequence ACAGACAGGTGAGTGAAGTTAACTCAGCTGGACG, the PBM binding z-score was -0.414 in experiment [1]; -0.0567 in experiment [2]; 0.156 in experiment [3]; -0.397 in experiment [4]; 0.359 in experiment [5]; -0.189 in experiment [6]. The figures for the PBM binding z-score in experiment [7] and in experiment [8] were -1.01 and -0.612, respectively.

As to AAAACAGGGTCACTAGGCCAGAGTAGGTACGAAT, the PBM binding z-score in experiment [1] worked out at 3.35; in experiment [2] it was 5.4; in experiment [3] it was 4.84; in experiment [4], 2.95; in experiment [5], 5.7; in experiment [6] it was 3.48. In addition, the PBM binding z-score in experiment [7] was found to be 1.18; in experiment [8], 2.76.

Take CCGACTGGGGCCGAAAGGTTACCATACCATCCGG: the PBM binding z-score was 2.41 in experiment [1]; 2.18 in experiment [2]; 1.28 in experiment [3]; -0.679 in experiment [4]; 2.15 in experiment [5]; 1.14 in experiment [6]. Further, the PBM binding z-score is -0.247 in experiment [7] and -0.349 in experiment [8].
